Drawing on PubChem BioAssay (NCI), this text covers growth inhibition for seven compounds.

Several values for one entry are separate records, joined by “and”; a condition that tells them apart may be missing. Equal entries are not always repeated. Compounds without any hit were thinned out: in the full panel of roughly 79,000, 15% have a hit. More than one record can exist for a structure, and the calls need not agree. Activity calls are given as the source filed them. Cut-off read from the data, not from the text of the source: active = growth inhibition above about 70%; inactive = the rest.

A short description of test [1]: NCI Yeast Anticancer Drug Screen. Data for the rad50 strain (AID 155).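 Note: 0% = growth of vehicle-only cultures of the same strain.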 To be noted: S. cerevisiae rad50 strain growth inhibition, stronger effect = higher value. The method, boiled down: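 Relative growth inhibition (compound vs vehicle) was measured in yeast with a defined repair-gene alteration.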
The nature of test [2]: NCI Yeast Anticancer Drug Screen. Data for the mec2-1 strain (AID 157). To be noted: S. cerevisiae mec2-1 strain, stronger effect = higher value. In short, it runs like this: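 Compounds were applied to mec2-1 yeast cells. Their growth was then compared with that of vehicle-treated cultures to give growth inhibition.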
The nature of test [3]: NCI Yeast Anticancer Drug Screen. Data for the sgs1 mgt1 strain (AID 161).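 Note: 0% = growth of cultures given vehicle only.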 The settings on record: S. cerevisiae sgs1 mgt1 strain, stronger effect = higher value. In short, it runs like this: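 This yeast growth screen uses a strain with defined DNA-repair lesions; compound-treated growth is compared with vehicle-treated growth.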
Test [4] can be described thus: NCI Yeast Anticancer Drug Screen. Data for the cln2 rad14 strain (AID 165).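 Note: 0% = growth equal to vehicle treated cultures.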 The settings on record: S. cerevisiae cln2 rad14 strain, stronger effect = higher value. The method, boiled down:
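Strain: cln2 rad14 yeast, altered in cell cycle control and DNA damage repair. Read-out: growth inhibition vs vehicle.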

Test [5] can be described thus: NCI Yeast Anticancer Drug Screen. Data for the bub3 strain (AID 167). To be noted: S. cerevisiae bub3 mutant strain, stronger effect = higher value. In short, it runs like this: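 Screening used yeast with an engineered genetic alteration affecting cell cycle control. Compound-exposed cultures were compared with vehicle cultures, and reduced growth was taken as inhibition.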

Test [6] can be described thus: NCI Yeast Anticancer Drug Screen. Data for the mlh1 rad18 strain (AID 175). To be noted: S. cerevisiae mlh1 rad18 strain growth inhibition, stronger effect = higher value. The method, boiled down:
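A repair-deficient yeast strain is exposed to test compound, and growth is scored relative to vehicle-treated controls.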

[7] abbreviates: at 5.0 µM (retest, dose inferred, filed as 0.5).
[8] abbreviates: at 50.0 µM (retest, dose inferred, filed as 5.0).

For the compound `CC(=O)Nc1ccc(S(=O)(=O)N/N=C/c2ccc(C)cc2)cc1`, the growth inhibition is 7% (inactive) in test [1] (setting [7]); 8% (inactive) in test [1] (setting [8]); -3.15% (inactive) in test [1] (at 50.0 µM); 8% (inactive) in test [2] (setting [7]); 1% (inactive) in test [2] (setting [8]); -17.6% (inactive) in test [2] (at 50.0 µM). The growth inhibition was 15% (inactive) in test [3] (setting [7]); 6% (inactive) in test [3] (setting [8]); 7.45% (inactive) in test [3] (at 50.0 µM); 8% (inactive) in test [4] (setting [7]); 1% (inactive) in test [4] (setting [8]); 64.5% (inactive) in test [4] (at 50.0 µM). Further, the growth inhibition in test [5] (setting [7]) was 26% (inactive); in test [5] (setting [8]) it was -1% (inactive); in test [5] (at 50.0 µM), -38.6% (inactive); in test [6] (setting [7]), 28% (inactive); in test [6] (setting [8]) it was 7% (inactive); in test [6] (at 50.0 µM), -12.4% (inactive).

As to `COc1cc(NCCCCCCC2CCCCN2)c2ncccc2c1` (stereo unspecified), the growth inhibition is 0% (inactive) and 4% (inactive) in test [1] (setting [7]); 81% (active) and 71% (active) in test [1] (setting [8]); 50.5% (inactive) and 85.7% (active) in test [1] (at 50.0 µM); -1% (inactive) in test [2] (setting [7]); 47% (inactive) and 23% (inactive) in test [2] (setting [8]); 49.2% (inactive) and 45.4% (inactive) in test [2] (at 50.0 µM). Further, the growth inhibition is -7% (inactive) and 0% (inactive) in test [3] (setting [7]); 71% (active) and 81% (active) in test [3] (setting [8]); 40.6% (inactive) and 88% (active) in test [3] (at 50.0 µM); 5% (inactive) and 3% (inactive) in test [4] (setting [7]); 27% (inactive) and 61% (inactive) in test [4] (setting [8]); 14.1% (inactive) and 11.3% (inactive) in test [4] (at 50.0 µM). The growth inhibition is 1% (inactive) and 4% (inactive) in test [5] (setting [7]); 54% (inactive) and 37% (inactive) in test [5] (setting [8]); 53.4% (inactive) and 71.5% (active) in test [5] (at 50.0 µM); 3% (inactive) and 2% (inactive) in test [6] (setting [7]); 89% (active) and 78% (active) in test [6] (setting [8]); 61% (inactive) and 94.5% (active) in test [6] (at 50.0 µM).

For the compound `Clc1c(C(Cl)(Cl)Cl)nsc1N1CCCCC1`, the growth inhibition in test [1] (setting [7]) is 17% (inactive); in test [1] (setting [8]), 58% (inactive); in test [1] (at 50.0 µM) it was 50.6% (inactive); in test [2] (setting [7]) it was 16% (inactive); in test [2] (setting [8]) it was 51% (inactive); in test [2] (at 50.0 µM) it was 23.1% (inactive). The growth inhibition in test [3] (setting [7]) is -3% (inactive); in test [3] (setting [8]) it was 39% (inactive); in test [3] (at 50.0 µM), 33.1% (inactive); in test [4] (setting [7]) it was 17% (inactive); in test [4] (setting [8]), 10% (inactive); in test [4] (at 50.0 µM), 28% (inactive). Also, the growth inhibition in test [5] (setting [7]) was 1% (inactive); in test [5] (setting [8]), 18% (inactive); in test [5] (at 50.0 µM) it was 51.4% (inactive); in test [6] (setting [7]), 18% (inactive); in test [6] (setting [8]), 84% (active); in test [6] (at 50.0 µM), 46.7% (inactive).

For the compound `CC(NC(=O)C(N)Cc1ccccc1)C(=O)NC1C(CO)OC(n2cnc3c(N)ncnc32)C1O` (stereo unspecified), the growth inhibition in test [1] (setting [7]) is 0% (inactive); in test [1] (setting [8]), -1% (inactive); in test [1] (at 50.0 µM), 32.2% (inactive); in test [2] (setting [7]), 2% (inactive); in test [2] (setting [8]), 17% (inactive); in test [2] (at 50.0 µM), 76.9% (active). In addition, the growth inhibition in test [3] (setting [7]) is -5% (inactive); in test [3] (setting [8]), -20% (inactive); in test [3] (at 50.0 µM), 3.5% (inactive); in test [4] (setting [7]) it was 0% (inactive); in test [4] (setting [8]), -6% (inactive); in test [4] (at 50.0 µM), 97.7% (active). Besides, the growth inhibition was -3% (inactive) in test [5] (setting [7]); -4% (inactive) in test [5] (setting [8]); 96.5% (active) in test [5] (at 50.0 µM); 12% (inactive) in test [6] (setting [7]); 32% (inactive) in test [6] (setting [8]); 69.5% (inactive) in test [6] (at 50.0 µM).

As for `OC1(C2C=CC=C2)c2ccccc2C=Cc2ccccc21`, the growth inhibition in test [1] (setting [7]) is 4% (inactive); in test [1] (setting [8]), 51% (inactive); in test [1] (at 50.0 µM), 91% (active); in test [2] (setting [7]), 13% (inactive); in test [2] (setting [8]) it was 48% (inactive); in test [2] (at 50.0 µM), 10.7% (inactive). In addition, the growth inhibition in test [3] (setting [7]) was 4% (inactive); in test [3] (setting [8]), 54% (inactive); in test [3] (at 50.0 µM), 78.6% (active); in test [4] (setting [7]) it was -36% (inactive); in test [4] (setting [8]), 70% (active); in test [4] (at 50.0 µM), 48.4% (inactive). Further, the growth inhibition was -14% (inactive) in test [5] (setting [7]); -85% (inactive) in test [5] (setting [8]); 69.5% (inactive) in test [5] (at 50.0 µM); 9% (inactive) in test [6] (setting [7]); 37% (inactive) in test [6] (setting [8]); 89.6% (active) in test [6] (at 50.0 µM).

`O=C1CCC(c2ccccc2)(C2(c3ccccc3)CCC(=O)O2)O1` (stereo unspecified): the growth inhibition in test [1] (setting [7]) was 1% (inactive); in test [1] (setting [8]) it was 7% (inactive); in test [1] (at 50.0 µM) it was 17.4% (inactive) and 59.5% (inactive); in test [2] (setting [7]), -4% (inactive); in test [2] (setting [8]) it was 4% (inactive); in test [2] (at 50.0 µM) it was 4.8% (inactive) and 50.9% (inactive). In addition, the growth inhibition is 3% (inactive) in test [3] (setting [7]); 57% (inactive) in test [3] (setting [8]); 12.4% (inactive) and 70.5% (active) in test [3] (at 50.0 µM); 4% (inactive) in test [4] (setting [7]); 52% (inactive) in test [4] (setting [8]); 4.35% (inactive) and 13.1% (inactive) in test [4] (at 50.0 µM). Further, the growth inhibition in test [5] (setting [7]) was 2% (inactive); in test [5] (setting [8]), 21% (inactive); in test [5] (at 50.0 µM) it was 13.8% (inactive) and 10.7% (inactive); in test [6] (setting [7]) it was 4% (inactive); in test [6] (setting [8]), 47% (inactive); in test [6] (at 50.0 µM) it was -0.2% (inactive) and 63.1% (inactive).

For the compound `O=C(OC(=Nc1ccccc1)N(c1ccccc1)c1ccccc1)c1ccccc1`, the growth inhibition in test [1] (setting [7]) is 5% (inactive); in test [1] (setting [8]) it was 27% (inactive); in test [1] (at 50.0 µM), 13% (inactive) and 20.9% (inactive); in test [2] (setting [7]), 5% (inactive); in test [2] (setting [8]) it was 8% (inactive); in test [2] (at 50.0 µM), 3.75% (inactive) and 12.8% (inactive). For the same compound, the growth inhibition is -7% (inactive) in test [3] (setting [7]); 40% (inactive) in test [3] (setting [8]); 12.7% (inactive) and -15.7% (inactive) in test [3] (at 50.0 µM); 5% (inactive) in test [4] (setting [7]); 21% (inactive) in test [4] (setting [8]); 17.8% (inactive) and -2.05% (inactive) in test [4] (at 50.0 µM). The growth inhibition in test [5] (setting [7]) is 17% (inactive); in test [5] (setting [8]) it was 34% (inactive); in test [5] (at 50.0 µM), 5.4% (inactive) and -0.45% (inactive); in test [6] (setting [7]), 9% (inactive); in test [6] (setting [8]), 20% (inactive); in test [6] (at 50.0 µM) it was 1.95% (inactive) and 12.6% (inactive).
